These results are taken from PubChem BioAssay (Tox21).

The target in assay [1] is Retinoic acid receptor RXR-alpha (Homo sapiens) (UniProt P19793). In words: qHTS assay to identify small molecule agonists of the RXR signaling pathway (AID 1159527; calls by dose curve; note: nearly all actives have a fitted effect of over 35% in size; note: potency is the fitted concentration of half-maximal effect). Put shortly: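 qHTS of the Tox21 10K library in GeneBLAzer RXR-alpha HEK 293T cells carrying a beta-lactamase reporter […]; 16 hr treatment, 9-cis retinoic acid as agonist control, FRET read-out.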
Retinoic acid receptor RXR-alpha (Homo sapiens), sequence (P19793 whole entry, looked up): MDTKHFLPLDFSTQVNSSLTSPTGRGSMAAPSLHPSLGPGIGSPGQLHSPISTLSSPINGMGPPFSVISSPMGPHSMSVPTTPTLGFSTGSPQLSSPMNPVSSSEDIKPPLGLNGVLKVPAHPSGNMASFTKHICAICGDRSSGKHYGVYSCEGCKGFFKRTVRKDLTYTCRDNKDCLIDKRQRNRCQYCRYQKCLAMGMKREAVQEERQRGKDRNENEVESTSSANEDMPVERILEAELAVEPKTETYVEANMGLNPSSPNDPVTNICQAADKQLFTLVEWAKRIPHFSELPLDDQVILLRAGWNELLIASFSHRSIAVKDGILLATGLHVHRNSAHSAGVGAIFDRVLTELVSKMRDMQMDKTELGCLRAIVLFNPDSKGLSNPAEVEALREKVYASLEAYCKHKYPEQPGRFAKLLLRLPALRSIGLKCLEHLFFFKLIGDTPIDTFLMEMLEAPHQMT

Assay [2] is described as follows: qHTS assay to identify small molecule agonists of the RXR signaling pathway - cell viability counter screen (AID 1159529). Note: nearly all actives have a fitted effect of over 50% in size. Note: potency is the fitted concentration of half-maximal effect. Put shortly: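 Cell viability is measured by CellTiter-Glo luminescence, 30 min at room temperature, in wells already read for beta-lactamase. Engineered HEK 293T cells (RXR-alpha-UAS-bla) are dosed 16 hr at 37 C. Tetraoctyl ammonium bromide serves as positive control.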
Background: Quantitative high-throughput screening tests each substance at several concentrations.

A short description of assay [3]: qHTS assay to identify small molecule antagonists of the retinoic acid receptor (RAR) signaling pathway (AID 1159552; note: nearly all actives have a fitted effect of over 50% in size; note: potency is the fitted concentration of half-maximal effect). Put shortly:
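Quantitative HTS in C3RL4 RARE-luciferase reporter cells. Compounds were added with 1 uM (final) retinol; luminescence was read after 6 hr.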

The nature of assay [4]: qHTS assay to identify small molecule agonists of the retinoic acid receptor (RAR) signaling pathway (AID 1159553). Note: potency is the fitted concentration of half-maximal effect. Put shortly:
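Luminescence was measured 30 min after luciferase reagent addition at room temperature. Before that, C3RL4 reporter cells (1,000 per well, plated overnight) were treated with compound for 6 hr at 37 C and 5% CO2.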

Assay [5] in a line: qHTS assay to identify small molecule antagonists of the retinoid acid receptor (RAR) signaling pathway - cell viability counter screen (AID 1159551). Note: nearly all actives have a fitted effect of over 35% in size. Put shortly: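 Cytotoxicity counter screen: ATP content quantified by CellTiter-Glo luminescence in C3RL4 cells treated 6 hr at 37 C with compound and retinol (1 uM final). Cells plated at 1,000/well and cultured overnight before dosing.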

Assay [6] can be described thus: qHTS assay to identify small molecule antagonists of the estrogen related receptor (ERR) signaling pathway - cell viability counter screen (AID 1224818). Note: series mostly up to about 46 µM. Put shortly: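 Cytotoxicity counter screen: fluorescence from CellTiter-Fluor, added after 17.5 h compound exposure at 37 C and read 30 min later. ERR cell line seeded at 2,000 cells/well, preincubated 6 h before dosing.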

A short description of assay [7]: qHTS assay to identify small molecule antagonists of the estrogen related receptor signaling pathway with the pleiotropic PPARgamma coactivator (PGC) cell viability counter screen (AID 1224822; note: series mostly up to about 46 µM). Put shortly: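 Viability counter-screen read by fluorescence intensity after 30 min with CellTiter-Fluor at 37 C; PGC/ERR reporter cells were exposed to compounds for 17.5 h at 37 C following a 6 h preincubation.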

Assay [8] is described as follows: qHTS assay to identify small molecule antagonists of the estrogen related receptor (ERR) signaling pathway (AID 1224819;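 note: luminescence from an ERR-driven luciferase reporter measured with One-Glo reagent; series mostly up to about 46 µM; nearly all actives have a fitted effect of over 50% in size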). Put shortly: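 LOPAC library screened for antagonism as reduced One-Glo luminescence in ERR reporter cells (2,000/well). Compounds were added after 6 h pre-incubation and left 18 h at 37C; reading followed a 30 min room-temperature reagent step.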

Assay [9] in a line: qHTS assay to identify small molecule agonists of the estrogen related receptor (ERR) signaling pathway (AID 1224820). Put shortly:
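Following a 6 h settling period, 2,000 ERR cells per well receive DMSO-dissolved compounds by pin tool and incubate 18 h at 37 C; agonist activity is scored from One-Glo luminescence read 30 min post-addition.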

The subject of assay [10] is estrogen-related receptor alpha (ERRalpha) with PGC-1alpha coactivator, human. The assay can be described thus: qHTS assay to identify small molecule antagonists of the estrogen related receptor signaling pathway with the pleiotropic PPARgamma coactivator (PGC) (AID 1224821; calls by dose curve;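 note: series mostly up to about 46 µM; lower luminescence signal means antagonism of PGC/ERR signalling; nearly all actives have a fitted effect of over 50% in size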). Put shortly:
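Screening used NTP's PGC/ERR cells, dosed via pin tool with compound in DMSO alongside positive and negative controls. After 18 h at 37 C, One-Glo reagent sat 30 min at room temperature before luminescence detection.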

Where “and” joins values, the source holds several entries; their conditions need not be identical. Equal entries are not always repeated. Inconclusive results are not listed. A structure can be active in one record and inactive in another. Calls of active or inactive are those of the source. Unless noted, calls come from the whole dose curve; as a rule, active = well fitted curve in the direction sought with a large enough effect in the repeat runs; inconclusive = weak or mixed curves; inactive = no such curve, though single readings can be large; an effect the other way counts as inactive or inconclusive.

`COC(=O)C1CCC(C(=O)OC)CC1` (stereo unspecified): the Potency result in assay [1], in [2], in [3] and in [4] was “inactive” each time.
Regarding `CCc1cc(C(N)=S)ccn1`, the Potency entry in assay [1], in [2], in [3] and in [4] was “inactive” throughout.
Consider `CC(=O)CCC(C)C`, for which the Potency entry in assay [1], in assay [2], in assay [3] and in [4] was “inactive” each time.
For `CN(C)C=O`, the Potency entry in assay [1], in assay [2], in assay [3] and in assay [4] was “inactive” in each case.
Consider `COc1ccc(C(=O)c2ccccc2)c(O)c1`, for which the Potency entry in [1], in assay [2] and in assay [3] was “inactive” each time. For the same compound, the Potency in [4] was 61.1 µM (active) and 23.7 µM (active).
With `NC(=O)NO`, the Potency entry in assay [1], in [2], in [3] and in assay [4] was “inactive” in each case. In addition, the call in assay [5], in [6] and in assay [7] was inactive.
For `Nc1cccc(N)c1`, the Potency entry in [1], in assay [2], in [3] and in assay [4] was “inactive” each time.
Turning to `C=C(C)C(N)=O`, the Potency result in [1], in assay [2], in assay [3] and in assay [4] was “inactive” throughout.
Regarding `CCOC(=O)C(C)(C)Oc1ccc(Cl)cc1`, the Potency result in [1], in assay [2] and in assay [8] was “inactive” each time. Moreover, the outcome in [5], in assay [6], in [9], in assay [10] and in assay [7] was inactive.
For `O=C(O)CN(CC(=O)O)CC(=O)O`, the Potency result in assay [1], in assay [2], in [3] and in [4] was “inactive” each time. Moreover, the result in assay [5] was inactive.
Turning to `CC(=O)Oc1ccccc1C(=O)O`, the Potency entry in assay [1], in assay [2], in [3] and in assay [4] was “inactive” throughout. Also, the compound was called inactive in [5], in assay [6] and in assay [7].
For the compound `CC(C)(C)NCC(O)c1ccc(O)c(CO)c1` (stereo unspecified), the Potency result in assay [1], in assay [2], in assay [3] and in assay [4] was “inactive” each time. Also, the call in assay [5], in [6] and in assay [7] was inactive.
For the compound `Cc1ccc(O)c(-n2nc3ccccc3n2)c1`, the Potency entry in assay [1], in assay [2] and in assay [3] was “inactive” throughout. Moreover, the Potency in assay [4] was 1.52 µM (active) and 1.93 µM (active) and 2.98 µM (active).
For `Nc1ccc(N=Nc2ccccc2)c(N)n1`, the Potency result in assay [1], in assay [2] and in [3] was “inactive” throughout. The call in [5] was inactive. The Potency in assay [4] is 1.23 µM (active) and 969 nM (active) and 2.37 µM (active).
`OCCCc1ccccc1`: the Potency result in [1], in assay [2], in [3] and in assay [4] was “inactive” each time. Further, the compound was called inactive in assay [5].
Consider `CCN1CCCC1=O`, for which the Potency entry in assay [1], in assay [2], in assay [3] and in assay [4] was “inactive” in each case.
Take `CCCCOCCOCCSC#N`: the Potency entry in assay [1], in assay [2], in assay [3] and in assay [4] was “inactive” throughout.
With `NCCNc1cccc2ccccc12`, the Potency entry in assay [1] and in [2] was “inactive” in each case. For the same compound, the Potency in assay [3] was 30.6 µM (active) and 23.7 µM (active).
On to `Cc1cccc(C)c1O`, for which the Potency result in assay [1], in assay [2], in assay [3] and in [4] was “inactive” each time. In addition, in assay [5], the call was inactive.
Turning to `NC(=O)N1c2ccccc2C=Cc2ccccc21`, the Potency entry in assay [1], in [2], in assay [3] and in [4] was “inactive” in each case. For the same compound, the compound was called inactive in assay [5], in assay [6] and in assay [7].
`C[C@]12C[C@H](O)[C@H]3[C@@H](CCC4=CC(=O)CC[C@@]43C)[C@@H]1CC[C@@H]2C(=O)CO`: the Potency result in assay [1], in assay [2], in assay [3] and in [4] was “inactive” throughout. Besides, the compound was called inactive in assay [5], in [6] and in assay [7].
For the compound `N[C@@H](Cc1c[nH]c2ccc(O)cc12)C(=O)O`, the Potency entry in [1], in assay [2], in assay [3] and in assay [4] was “inactive” throughout. The compound was called inactive in [6] and in assay [7].
As to `Cc1cccc2ccccc12`, the Potency result in [1], in [2], in assay [3] and in [4] was “inactive” in each case.
As to `O=C(O)Cc1cccc2ccccc12`, the Potency entry in [1] and in [2] was “inactive” in each case. The call in assay [6] and in assay [7] was inactive.
Regarding `O=C1OC(c2ccc(O)cc2)(c2ccc(O)cc2)c2ccccc21`, the Potency was 19.4 µM (active) and inactive in [2]; 48.6 µM (active) and inactive in assay [3]. Besides, the Potency entry in assay [4] is “inactive”.
For `Cc1cccc(Nc2cc(Cl)nc(SCC(=O)O)n2)c1C`, the Potency result in assay [2], in assay [3] and in assay [4] was “inactive” each time.
For `CC(C)Cc1ccc(C(C)C(=O)O)cc1` (stereo unspecified), the Potency result in [1], in [2], in assay [3], in assay [4] and in assay [8] was “inactive” throughout. Besides, the result in [6], in assay [9], in assay [10] and in assay [7] was inactive.
Consider `C/C=C/c1ccc(O)c(OC)c1`, for which the Potency entry in [1], in assay [2], in assay [3] and in assay [4] was “inactive” throughout.
As to `COc1ccccc1NC(=O)CC(C)=O`, the Potency entry in [1], in [2], in [3] and in [4] was “inactive” each time.
Turning to `C=CC(=O)NC(C)(C)CS(=O)(=O)O`, the Potency entry in [1], in assay [2], in assay [3] and in assay [4] was “inactive” each time.
Consider `NC(=O)OCC(COC(N)=O)c1ccccc1`, for which the Potency result in assay [1], in assay [2], in [3] and in assay [4] was “inactive” each time. The compound was classed as inactive in [6] and in assay [7].
In the case of `C=C(C)OC(C)=O`, the Potency result in assay [1], in assay [2], in [3] and in assay [4] was “inactive” throughout.
Consider `CC(O)COc1ccccc1` (stereo unspecified), for which the Potency result in assay [1], in [2], in assay [3] and in assay [4] was “inactive” in each case.
With `Oc1cccc(O)c1`, the Potency entry in [2], in assay [3] and in assay [4] was “inactive” in each case. Also, the result in [5] was inactive.
With `c1ccc2[nH]c(-c3cscn3)nc2c1`, the Potency in [1] is 1.1 µM (active) and inactive; in [4] it was 8.69 µM (active) and 2.43 µM (active) and 5.31 µM (active). In addition, the Potency result in [2] and in [3] was “inactive” each time.
As to `O=c1c(-c2ccc(O)cc2)coc2cc(O)cc(O)c12`, the Potency result in assay [2] and in assay [3] was “inactive” throughout. Further, the call in [5], in assay [6] and in [7] was inactive. Besides, the Potency in [4] is 1.9 µM (active) and 1.37 µM (active) and 2.37 µM (active).
For the compound `Cc1cnc(NC(=O)C2=C(O)c3ccccc3S(=O)(=O)N2C)s1`, the Potency result in [1], in [2], in [3] and in assay [4] was “inactive” in each case. For the same compound, the call in [6] and in assay [7] was inactive.
